# Bioassay records as filed in PubChem.
# MARV entry inh: blocks Marburg virus binding to or entry into cells; Potency, µM (highest dose often 37.8 µM), for the others: at the highest dose activity change, negative = inhibition, most hits filed as inhibitors; AID 540276; 300,000 tested, 1.8% active; Marburg virus pseudotyped entry inhibition, cell reporter; calls by dose curve; tested in HEK293 cells
# Lassa entry inh: inhibitors of Lassa virus binding or cell entry. Lassa virus pseudotype entry inhibition, cell reporter. Potency, µM (highest dose often 37.9 µM), for the others: at the highest dose activity change, negative = inhibition, hits mostly inhibitors. 300,000 tested, 1.2% active. AID 540256; calls by dose curve; tested in HEK293 cells; further: nearly all actives have a fitted effect of over 50% in size
# HCV inhibitor: blocks hepatitis C virus. Huh7.5.1 HCVcc-Cre infection, luciferase reporter, 44 h. Potency, µM (series often up to 41.8 µM), for inactives: at the top dose activity change, negative = inhibition, hits mostly inhibitors. AID 651820. 340,000 tested, 3.4% active; active means well fitted inhibition curve with a large enough effect; inconclusive means small, poorly fitted or top-dose-only effect, or another doubt; inactive means no such curve, though single readings can be large or run the other way
#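 1,000 cells/well; 4 h culture; + compound; + HCVcc-Cre (~0.5 moi); 44 h; luciferase substrate, RT 15 min; read 15 sec.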
# VACV mCherry inh: vaccinia inhibition (mCherry reporter); Potency, µM (top dose mostly 36.5 µM), for the others: top-dose activity change, negative = inhibition, hits mostly inhibitors; Vaccinia virus mCherry reporter infection, fluorescence; 310,000 tested, 0.63% active; calls by dose curve; tested in A549 cells; further: nearly all actives have a fitted effect of over 35% in size
# VACV Venus inh: vaccinia inhibition (Venus reporter); Vaccinia virus Venus reporter expression, fluorescence; Potency, µM (doses to about 36.5 µM), for the others: at the top dose activity change, negative = inhibition, usual class: inhibitors; 330,000 tested, 0.46% active; calls by dose curve; tested in A549 cells; further: nearly all actives have a fitted effect of over 30% in size
# An asterisk follows results filed as active; i = inactive; ? = inconclusive; . = no result given; [ ] = remark or other dose. Compounds with a hit are over-represented: about 4.6% of the library has one in this group of screens. On the % scale 0 is the no-effect control and ±100 the full control effect; potency means the concentration at half of the fitted maximal effect.
SMILES,MARV entry inh,Lassa entry inh,HCV inhibitor,VACV mCherry inh,VACV Venus inh
OCc1ccc(N=Nc2ccccc2)cc1,.,.,10%,.,.
COc1cc(-c2c(-c3ccc4c(c3)OCO4)noc2-c2ccsc2)cc(OC)c1OC,.,.,.,-10%,-4%
COc1ccc(C(=O)c2sc(Nc3ccccc3)nc2N)cc1,.,?,-4%,i,?
CN(c1ccccc1)S(=O)(=O)c1cccc(NC(=O)CCNC(=O)c2ccc([N+](=O)[O-])cc2)c1,4%,?,11µM*,-10%,-16%
COc1ccc(NCc2nnc(SCC(=O)c3ccc(OC)cc3)o2)cc1,?,1%,?,.,.
O=c1c2ccccc2nc(-c2ccccc2)n1Cc1ccc(Cl)cc1,-19%,-9%,-6%,-13%,-12%
C=CCn1cc(C(=O)NCCOC)c(=O)c2cc(S(=O)(=O)N(CC)CC)ccc21,2%,12µM*,18%,.,.
C=CS(=O)(=O)N(Cc1ccccc1Br)[C@H](CO)Cc1ccccc1,.,.,-21%,?,1.1µM*
CN(c1ccccc1)S(=O)(=O)c1cccc(NC(=O)C2=NN(c3ccccc3)C(=O)CC2)c1,.,.,16µM*,.,.
COc1ccc(-c2noc(N3CCC(C(=O)N4CCN(c5ccccn5)CC4)CC3)n2)cc1,?,?,4.5µM*,.,.
C=C1CC[C@H](O)C/C1=C/C=C1\CCC[C@]2(C)C([C@H](C)CCCC(C)(C)O)CC[C@@H]12 (stereo partly specified),.,.,.,-11%[3.33 µM],-7%[3.33 µM]
CC1CCCCN1CCn1c(=S)[nH]c2ncccc2c1=O (stereo unspecified),5%,-1%,8%,.,.
O=C(Nc1ccccc1C(=O)Nc1nnc(C(F)(F)F)s1)c1ccccc1Cl,?,?,11µM*,?,-47%
CCCC(=O)Nc1ccc2c(c1)c1ccccc1n2CC,?,?,?,-11%,?
CC(=O)N1CCN(c2nc(-c3ccco3)c3c(c2C#N)CC(C)(C)SC3)CC1,-21%,-17%,13µM*,-14%,-7%
N#Cc1ccc2c(c1)C[C@]1(c3ccsc3)Oc3c(c(=O)oc4ccccc34)[C@H]2O1,5%[14.2 µM],.,.,.,.
N/C(=N\c1nc2c(c(=O)[nH]1)CCC2)Nc1cccc(Cl)c1,6.3µM*,-27%,1%,?,?
CCOC(=O)C1=C(NC(=S)NC(=O)c2ccccc2)c2ccccc2CC1C(C)C (stereo unspecified),0.79µM*,0.89µM*,?,?,-9%
COc1ccc(S(=O)(=O)c2c(SC)nn(Cc3ccccc3C)c2NC(C)=O)cc1,.,?,.,-15%,-1%
CC1CCc2ccccc2N1CC(=O)Nc1cccc(S(=O)(=O)N2CCCC2)c1 (stereo unspecified),?,?,32µM*,?,-6%
COc1ccc(-c2nc(NC(=O)Cn3cnnn3)sc2C)cc1,.,.,-3%,.,.
CC(C)(C)CC(=O)Nc1nnc(C(F)(F)F)s1,16%,2%,15%,-15%,-10%
CCN1CCCC1CNC(=O)c1cnn(-c2nccc(-c3ccccc3F)n2)c1C (stereo unspecified),.,.,.,-3%,5%
COc1ccc(NS(=O)(=O)c2cc(N/C(=N\S(=O)(=O)c3ccccc3)c3ccc(F)cc3)ccc2Cl)cc1,12µM*,?,?,-21%,?
Cc1c(C(=O)c2ccc(Cl)cc2Cl)cnc2cc3c(cc12)OCO3,?,?,10µM*,.,.
SMILES,MARV entry inh,Lassa entry inh,HCV inhibitor,VACV mCherry inh,VACV Venus inh
Cc1cccc(Nc2nnc(-c3ccc(N4CCOCC4)c([N+](=O)[O-])c3)c3ccccc23)c1,2.2µM*,10µM*,14µM*,-13%,-27%
C=CCOC(=O)C(C(C)=O)[C@@H](NC(=O)OC)c1ccc(F)cc1 (stereo partly specified),20%[14.2 µM],.,.,.,.
CN(Cc1ccc2c(c1)OCO2)C(=O)c1cc(-c2ccccc2)c(N2CCOCC2)s1,.,.,10µM*,.,.
CCOc1ccc(CCNC(=O)c2cc(-c3ccccc3)c(N3CCOCC3)s2)cc1,.,.,?,i,-15%
COc1cc(NC(=S)NCCC(c2ccccc2)c2ccccc2)cc(OC)c1,?,?,22µM*,-14%,52%
Cc1ccc(Cn2c(SCCN3CCCCC3)nc3c2c(=O)n(C)c(=O)n3C)cc1,?,?,13µM*,.,?
COc1ccc(C(=O)O/N=C(\N)c2ccccc2Cl)cc1OC,11µM*,4.5µM*,10µM*,i,-14%
Cc1cc(Nc2ccccc2)nn1C(=O)c1ccc(Br)cc1,1%,3%,14µM*,.,-27%
